A selection: hits, their analogues and other compounds. The true share with any hit is near 19%.
IL1B secr inh: qHTS for Inhibitors of Inflammasome Signaling: IL-1-beta AlphaLISA Primary Screen. 4.7% of 360,000 active. THP-1 LPS/ATP IL-1B secretion, AlphaLISA, 16 h; active compounds read low. activity change, % at 57.5 µM. AID 743279, 2014; in the data active = activity change below about -50%; inconclusive = mostly about -30% to -49%
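Secreted IL-1B measured by AlphaLISA bead assay after 16 h compound exposure of THP-1 cells; compounds (final up to 57.5 uM) added 1 h before LPS (250 ng/mL) and ATP (1.25 mM) stimulation; lower signal means less secretion.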
DT40 TDP1 CPT: qHTS for Inhibitors of human tyrosyl-DNA phosphodiesterase 1 (TDP1): qHTS in cells in presence of CPT; 12% of 420,000 active; chicken DT40 Tdp1-/-;hTDP1 cells + 20 nM CPT, ATP luminescence, 48 h; AID 686979, 2013; Potency, µM (highest dose often 46.2 µM), without a hit: top-dose activity change, negative = growth inhibition, usual class: inhibitors; note: potency is the fitted concentration of half-maximal effect; nearly all actives have a fitted effect of over 55% in size
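Cell growth measured by CellTiter-Glo luminescence after a minimum 48 h, 37 C compound exposure with 20 nM CPT in Tdp1-knockout DT40 cells stably expressing hTDP1, seeded 400/well; qHTS titration format.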
HT1080 IDH1KD tx: qHTS for induction of synthetic lethality in tumor cells producing 2HG: qHTS for the HT-1080-IDH1KD cell line; 2% of 360,000 active; Potency, µM (titrated, usually from 46.1 µM), for the others: top-dose activity, negative = toxicity, usual class: cytotoxic; HT-1080 IDH1 knockdown viability, ATP luminescence, 48 h; AID 686971, 2013;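 note: potency is the fitted concentration of half-maximal effect; 0% = DMSO wells and -100% = cell-free medium wells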
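Assay cells: HT-1080 with IDH1 knockdown, 750 per well, RPMI/5% FBS. Exposure: 48 h at 37 °C following 2 h pre-incubation. Read: CellTiter-Glo luminescence; fitted concentration-response, curve class assigned.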
uPA surface inh: qHTS for Inhibitors of Cell Surface uPA Generation | 0.31% of 330,000 active | cell surface uPA generation assay, qHTS | Potency, µM (highest dose often 38.3 µM), without a hit: top-dose activity change, negative = inhibition, most hits filed as inhibitors; active = well fitted inhibition curve with a large enough effect; inconclusive = small, poorly fitted or top-dose-only effect; inactive = no such curve, though single readings can be large or run the other way; tested in mouse RAW 264.7 cells; note: potency is the fitted concentration of half-maximal effect; nearly all actives have a fitted effect of over 55% in size
HT1080NT lethal: qHTS for induction of synthetic lethality in tumor cells producing 2HG: qHTS for the HT-1080-NT fibrosarcoma cell line | HT-1080-NT fibrosarcoma viability, CellTiter-Glo ATP luminescence, 48 h | Potency, µM (series often up to 46.1 µM), for the others: top-dose activity, negative = less viability, hits mostly cytotoxic | 1.6% of 360,000 active | AID 686970, 2013;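 note: NT is the 2HG producing partner of a matched IDH1 knockdown line; potency is the fitted concentration of half-maximal effect; 0% = DMSO-treated cells and -100% = media-only wells without cells; nearly all actives have a fitted effect of over 55% in size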
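Viability of the 2HG-overproducing fibrosarcoma line after 48 hours of compound exposure at 37 degrees C was determined by luminescence with CellTiter-Glo, and concentration-effect curves were then fitted and categorized.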
TDP1 cell noCPT: qHTS for Inhibitors of human tyrosyl-DNA phosphodiesterase 1 (TDP1): qHTS in cells in absence of CPT | 15% of 420,000 active | DT40 Tdp1-/- hTDP1 cells, no CPT, ATP luminescence, 48 h | Potency, µM (titrated, usually from 46.2 µM), inactives show at the top dose activity change, negative = growth inhibition, actives largely listed as inhibitors; note: potency is the fitted concentration of half-maximal effect; nearly all actives have a fitted effect of over 55% in size
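DT40 Tdp1-/-;hTDP1 cells, no CPT (DMSO vehicle only), 400 cells/well; compounds pin-transferred; ≥48 hr, 37 °C; CellTiter-Glo 30 min RT dark, luminescence read.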
* hit, by the source's call; ? = inconclusive; . = no result given; [ ] = remark or other dose. Unless noted, calls come from the whole dose curve; as a rule, active = well fitted curve in the direction sought with a large enough effect; inconclusive = small, poorly fitted or top-dose-only effect, or another doubt; inactive = no such curve, though single readings can be large; an effect the other way counts as inactive or inconclusive. Unless noted, % is set by controls: 0 for no effect and ±100 for the full control effect.

SMILES	IL1B secr inh	DT40 TDP1 CPT	HT1080 IDH1KD tx	uPA surface inh	HT1080NT lethal	TDP1 cell noCPT
Cc1cc(=O)n(Cc2cccc(F)c2)c2c1c(C)nn2-c1cccc(F)c1	.	-13%	.	.	.	-1%
O=C(OCc1c(-c2ccccc2)ncc2ccccc12)N1CCOCC1	?	?	6%	?	4%	?
CCc1cc(C(=O)NC2CCCN(Cc3ccccc3F)C2)n(C)n1 (configuration not stated)	35	6.5µM*	-4%	-25%	-2%	9.2µM*
COc1cccc(CN(C)C(=O)c2ccc(S(=O)(=O)Nc3ccccc3F)cc2)c1OC	-7	?	3%	-1%	-4%	?
COc1ccc(CN(C(=O)c2nsc(Cl)c2Cl)C(C(=O)NC2CCCCC2)c2ccc(OC)cc2)cc1 (configuration not stated)	-21	5.8µM*	?	-26%	?	23µM*
CCCN(CCC)C(=O)C1CCCN(c2ncnc3onc(-c4ccc(F)cc4)c23)C1 (configuration not stated)	.	5.2µM*	.	.	.	16µM*
COc1ncccc1C(=O)NC1CCCc2c1cnn2-c1cc(C)cc(C)c1 (configuration not stated)	-56*	?	-27%	4%	-25%	-15%
CC(=O)Nc1ccc(/C(C)=N/Nc2nc(Nc3cccc4ccccc34)nc(N3CCOCC3)n2)cc1	-28	21µM*	?	-12%	?	21µM*
COc1cc(-c2cc(OC)c3c(C)oc(C)c3c(=O)c2)ccc1OC(=O)c1ccccc1Cl	.	5.8µM*	.	.	.	4.6µM*
Cn1cccc1C(=O)N1CCC[C@@]2(CCN(C(=O)Nc3cccc(F)c3)C2)C1	.	3%	.	.	.	-7%
COc1ccc(-n2c(NCCN(C)C)nc3sc4c(c3c2=O)CCCCC4)cc1	-5	?	-21%	2%	-27%	16µM*
Cc1cc(C)c2c(=O)n3c(nc2c1)C(Cc1ccc(O)cc1)NC(=O)c1cc2ccccc2cc1-3 (configuration not stated)	-16	16µM*	?	.	?	18µM*
CCOc1ccccc1-n1c(CN2CCN(C(=O)c3ccco3)CC2)nc2ccccc2c1=O	-103*	?	10µM*	.	5.6µM*	?
CCN(C(=O)Cn1nc(C)c([N+](=O)[O-])c1C)c1c(N)n(Cc2ccccc2)c(=O)[nH]c1=O	5	-19%	11%	0%	3%	-1%
COc1ccc(S(=O)(=O)N2CCc3ccccc32)cc1C(=O)Nc1cccnc1	98	6%	-16%	-2%	-3%	-14%
Cc1cccc(CCNC(=O)CCc2c(C)nc3c(c(C)nn3-c3ccccc3)c2C)c1	.	12µM*	.	.	.	15µM*
O=C(c1cc(C(=O)N2CCOCC2)c2nc3ccccc3n2c1)c1ccccc1O	0	?	0%	12%	24%	?
Cc1ccc(-n2ncc(C(=O)N3CCN(C(=O)c4ccco4)CC3)c2C2CCN(C(=O)OC(C)(C)C)CC2)cc1	.	-3%	.	.	.	-10%
O=C(Nc1nccs1)c1ccc(COc2ccccc2Br)o1	-24	?	?	?	10µM*	?
CC(=O)Nc1ccc(S(=O)(=O)Nc2ccc(-n3cnnn3)cc2)cc1	-5	-22%	-2%	2%	3%	?
O=C(NCc1ccc2c(c1)OCO2)Nc1ccc([N+](=O)[O-])cc1	3	21µM*	-24%	4%	-8%	4.1µM*
CCN1C(=O)[C@H]2[C@@H](c3ccc(-c4ccc(OC)cc4)cc3)N3CCCC[C@@]3(C(=O)OC)[C@H]2C1=O	?	?	9%	8%	2%	16µM*
CCCc1ccc(-c2cc(C(=O)NN3CCOCC3)c3ccccc3n2)cc1	-56*	?	?	.	-8%	0.46µM*
Cc1cc(C)nc(NN=CC2=C(N3CCOCC3)/C(=C/c3ccc(Cl)cc3)CC2)n1	-27	12µM*	-18%	-2%	?	8.2µM*
Cc1ccc2cc(F)c(F)c(F)c2n1	30	4%	8%	.	?	-2%
SMILES	IL1B secr inh	DT40 TDP1 CPT	HT1080 IDH1KD tx	uPA surface inh	HT1080NT lethal	TDP1 cell noCPT
COc1cccc(CN2CCN(CC(=O)Nc3ccccc3Cl)CC2)c1	-7	?	-8%	4%	-6%	16µM*
CCOC(=O)c1cc(-c2ccc(OC)cc2)n(CCC(=O)Nc2nc3ccc(OCC)cc3s2)c1C	.	16µM*	.	.	.	9.2µM*
CN(CC(=O)Nc1ccc(F)cc1)C(=O)c1cc(-c2cccs2)nn1-c1ccccc1	-1	?	-3%	-1%	-4%	13µM*
O=C(NC1=NCCS1)c1cc(-c2cccs2)nc2ccccc12	-64*	-5%	1%	1%	-1%	-29%
Cc1cccc(C)c1N(CC(=O)NCc1ccccc1)C(=O)c1csnn1	-20	7%	9%	-1%	-1%	-1%
NS(=O)(=O)c1ccc(CNC(=S)Nc2cc(S(=O)(=O)N3CCOCC3)ccc2Cl)cc1	-15	-6%	3%	-8%	11%	7%
O[C@@H]1CN(Cc2cccs2)[C@@H](c2ccccc2)C[C@H]1n1cc(C2CC2)nn1	16	3%	-3%	.	8%	-3%
O=C(C[C@@H]1C[C@@H]2c3cc(NC(=O)C4CCOCC4)ccc3O[C@@H]2[C@H](CO)O1)NCc1ccccn1	8	-2%	6%	.	1%	-13%
CN(C)c1ccc(C(O)Cc2nc3ccccc3n2C)cc1 (configuration not stated)	-54*	-16%	-17%	-21%	-25%	3%
C[C@@](N)(C(=O)O)[C@@H]1C[C@@H]1C(=O)O	.	-18%	.	.	.	-19%
O=C(N/N=C/c1ccc(OCc2ccccc2)cc1)c1ccncc1	4	-26%	-4%	2%	-19%	-26%
CSc1ccccc1C(=O)Nc1c(C)cccc1C	0	?	-4%	-4%	-13%	-19%
CC(C)NC(=O)C1(C)CN(S(C)(=O)=O)CC(=O)N1Cc1ccc2c(c1)OCO2 (configuration not stated)	-12	19%	2%	.	7%	6%
O=c1cc(CN2CC(O)Cc3ccc4ccccc4c32)nc2sccn12 (configuration not stated)	-9	?	-19%	-1%	-26%	?
CN(C)CCn1c2c(c(SCC(=O)Nc3ccc(F)cc3F)nc1=O)CCC2	.	3%	.	.	.	-10%
CC(=O)C(=Cc1ccccc1)c1ccccc1	7	?	2%	.	2%	-28%
